Structures are written as SMILES. Where “and” joins values, the source holds several entries; their conditions need not be identical. Equal values may be shown once. In all, about 16,000 compounds went through this assay and about 5,800 (36%) were called active. Roughly 23% stayed inconclusive and do not appear here. The call rests on the fitted dose curve; in most records, active means well fitted curve in the direction sought with a large enough effect; inconclusive means small, poorly fitted or top-dose-only effect, or effect the other way; inactive means no such curve, though single readings can be large or run the other way. This is one part of the list.
On the % scale 0 is the no-effect control and ±100 the full control effect.

Chain of Cytochrome P450 2C19 (Homo sapiens) (P33261 whole entry, looked up): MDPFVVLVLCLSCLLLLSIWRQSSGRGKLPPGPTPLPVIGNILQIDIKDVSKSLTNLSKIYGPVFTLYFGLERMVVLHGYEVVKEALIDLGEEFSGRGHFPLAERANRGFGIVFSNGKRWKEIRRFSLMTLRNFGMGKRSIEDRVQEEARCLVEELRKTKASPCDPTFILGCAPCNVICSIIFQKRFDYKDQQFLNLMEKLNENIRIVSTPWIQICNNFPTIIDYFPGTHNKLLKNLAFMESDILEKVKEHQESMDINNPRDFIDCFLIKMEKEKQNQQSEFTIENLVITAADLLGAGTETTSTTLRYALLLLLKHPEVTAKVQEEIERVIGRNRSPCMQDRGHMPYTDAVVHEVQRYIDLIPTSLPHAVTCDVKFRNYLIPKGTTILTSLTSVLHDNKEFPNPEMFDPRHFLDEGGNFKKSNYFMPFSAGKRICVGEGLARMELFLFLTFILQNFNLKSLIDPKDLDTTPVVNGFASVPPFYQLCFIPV

The test has as its target Cytochrome P450 2C19 (Homo sapiens) (UniProt P33261). Put plainly: Cytochrome panel assay with activity outcomes. As to conditions: recombinant CYP, pro-luciferin dealkylation, luminescence, p450-cyp2c19; series mostly up to 57.1 µM.
As a reminder, the AC50 is the concentration giving half of the maximal activity seen. Take `CN(C)c1ncc2nc(-c3ccc(F)cc3)c(=O)n(Cc3ccc(F)cc3)c2n1`: the AC50 entry is “inactive”.
Same read-out and setting: the result for `O=C(Nc1ncc(Cc2cc(Cl)ccc2Cl)s1)c1ccc([N+](=O)[O-])cc1` reads 2 µM (active); that for `O=C(O)Cn1c(-c2ccccc2)nc2ccccc21`, “inactive”.
For the compound `COc1ccc(-n2c(=O)c(-c3cccs3)nc3cnc(N4CCNCC4)nc32)cc1`, the AC50 entry was “inactive”.
Still for that read-out and setting: the result for `COc1ccc(Oc2ncc3nc(-c4cc(F)cc(F)c4)c(=O)n(C)c3n2)cc1` reads “inactive”; that for `Cc1nn(CC(=O)NCc2ccccc2)c(C)c1[N+](=O)[O-]`, “inactive”.
Regarding `Cc1noc(C)c1-c1nc(Nc2ccc(F)cc2)c2ccccc2n1`, the AC50 is 3.16 µM (active).
The same measure, in the same setting: the result for `COc1ccc(Oc2nccc(-c3ccc(F)cc3)c2C#N)cc1` reads “inactive”.
On the same count and under the same terms, the result for `Cc1nc2ccc(S(=O)(=O)NC(CC(C)C)C(=O)O)cc2s1` (configuration not stated) reads “inactive”; that for `CCOCCCN1C(=O)CN(C2CCCCC2)C(=O)C1c1ccc(OCC)c(OC)c1` (configuration not stated), “inactive”; that for `CC(C)(C)C(=O)Nc1ccnc(-c2cccnc2)n1`, 2.24 µM (active).
Still for that read-out and setting: the result for `O=c1oc2ccccc2cc1-c1csc(NN=C2CCCCC2)n1` reads 1.58 µM (active).
Regarding `Cc1ccc(NC(=S)NC(=O)c2c(-c3ccccc3Cl)noc2C)cc1`, the AC50 is 2 µM (active).
Still for that read-out and setting: in the case of `COc1cccc(/C(O)=C2/C(=O)C(=O)N(c3cc(C)on3)C2c2cccs2)c1` (configuration not stated) it was “inactive”; in that of `COc1ccccc1N1CCN(C[C@@H](O)COc2cccc3ccccc23)CC1`, 6.31 µM (active) and 7.94 µM (active) and 1.58 µM (active).
In the case of `Cc1cccc[n+]1CC(=O)Nc1ccc([N+](=O)[O-])cc1Cl`, the concentration at half-maximal activity (AC50) was 3.16 µM (active).
For `CCCC/C=C/C(NC(=O)c1ccco1)c1ccccc1` (configuration not stated), the AC50 is 15.8 µM (active).
Take `C=CCNC(=S)N1CCN(c2ncc3c(=O)c(C(=O)O)cn(CC)c3n2)CC1`: the AC50 entry was “inactive”.
Still for that read-out and setting: the result for `COCCn1c(=S)[nH]c2cc(C(=O)NC(C)C)ccc2c1=O` reads 15.8 µM (active); that for `O=C(Nc1nnc(SCc2ccc(Cl)cc2Cl)s1)C1COc2ccccc2O1` (configuration not stated), 2.51 µM (active).
Same read-out and setting: in the case of `COc1ccc(-n2c(-c3cnccn3)n[nH]c2=S)cc1` it was “inactive”; in that of `CC(C)CCOc1ccc(NC(=O)C2OC3OC(C)(C)OC3C3OC(C)(C)OC23)cc1` (configuration not stated), “inactive”.
Take `CC1(C)O[C@@H]2C[C@H]3[C@H]4C[C@H](F)C5=CC(=O)CC[C@]5(C)[C@@H]4[C@H](O)C[C@]3(C)[C@]2(C(=O)CO)O1`: the activity, negative = inhibition is 18.6% [at 25.6 µM] (inactive).
With `O=c1n(CCCN2CCN(c3cccc(Cl)c3)CC2)nc2ccccn12`, the AC50 result is “inactive”.
As for `CC[C@@H]1OC(=O)[C@H](C)[C@H](O[C@@H]2C[C@](C)(OC)[C@H](O)[C@H](C)O2)[C@H](C)[C@H](O[C@@H]2O[C@@H](C)C[C@@H](N(C)C)[C@@H]2O)[C@](C)(O)C[C@H](C)[C@@H]2N[C@H](COCCOC)O[C@H]([C@@H]2C)[C@]1(C)O`, the AC50 entry was “inactive”.
For `COc1ccccc1CNc1ccnc(-c2ccoc2)n1`, the AC50 was 7.94 µM (active).
As to `CCCC1(C(=O)OC)C=C2C(=C(C)C(=O)C2C)CN1` (configuration not stated), the AC50 result was “inactive”.
The same measure, in the same setting: in the case of `Cn1nnnc1SCc1ccccc1[N+](=O)[O-]` it was 25.1 µM (active).
For the compound `COc1ccc(-c2noc(C3CCCN(C(=O)c4ccccc4OC)C3)n2)cc1OC` (configuration not stated), the AC50 was 11.2 µM (active).
As for `O=S(=O)(c1ccccc1)N1CCC2(CC1)CN(c1ncccn1)C2`, the AC50 result is “inactive”.
Regarding `NC(N)=NC[C@@H]1COC2(CCCCC2)O1`, the AC50 result was “inactive”.
On the same count and under the same terms, in the case of `Fc1ccc2nc(Nc3nc4c(s3)CCCC4)sc2c1` it was 17.8 µM (active); in that of `CCOc1ccccc1NC(=O)CN1CCC(NC(=O)c2ccccc2)CC1`, 1 µM (active).
Same read-out and setting: in the case of `CCOC(=O)Cc1cc(=O)n2[nH]c(C)c(C#N)c2n1` it was “inactive”.
Consider `C=C[C@@]1(C)CC(=O)[C@@]2(O)[C@@]3(C)[C@@H](O)CCC(C)(C)[C@@H]3[C@H](OC(=O)CCN(C)C)[C@H](OC(C)=O)[C@@]2(C)O1`, for which the AC50 is 0.251 µM (active).
Regarding `COc1cccc(-c2nnc3n2N=C(C(C)(C)C)CS3)c1`, the concentration at half-maximal activity (AC50) was 2.82 µM (active).
With `CN(C)CCCNC(=O)c1cc2c3ccccc3n(C)c2s1`, the AC50 result was “inactive”.
In the case of `COC(=O)C/C=C1\c2ccccc2[C@H](OC)[C@H]1C`, the activity, negative = inhibition is 23.9% [at 11.4 µM] (inactive).
On to `O=C(CCOc1ccccc1)Nc1ccccc1`, for which the AC50 was 3.55 µM (active).
As to `COc1ccc(/C=C(/C#N)C(=O)NC2CCCCC2)cc1Br`, the AC50 entry was “inactive”.
With `Clc1ccccc1CNCC1CCC(CNCc2ccccc2Cl)CC1` (configuration not stated), the AC50 is 0.794 µM (active).
As to `Cc1ccc(OCCCn2c(=O)sc3ccccc32)cc1`, the AC50 was 0.708 µM (active).
For `CC(=O)OC[C@@H]1O[C@@H](O/N=C2/C[C@@H](O)[C@@H](O)[C@@H]3[C@@H]4C(=O)N([C@@H](C)c5ccccc5)C(=O)[C@H]4CC[C@H]23)[C@H](OC(C)=O)[C@H](OC(C)=O)[C@@H]1OC(C)=O`, the activity, negative = inhibition is -3.3% [at 11.4 µM] (inactive).
With `O=C(CSc1nc2ccccc2s1)Nc1nccs1`, the AC50 was 1.58 µM (active).
Turning to `CCOc1ccc(NC(=S)N(Cc2ccc(Cl)cc2)Cc2ccco2)cc1`, the AC50 was 7.94 µM (active).
As for `Cc1cc(C(F)(F)F)n2nc(-c3cnn(C)c3C(F)(F)F)cc2n1`, the concentration at half-maximal activity (AC50) is 2.82 µM (active).
Turning to `CN(C)C(=N)N=C(N)N`, the activity, negative = inhibition is 2.73% [at 25.6 µM] (inactive).
Regarding `CC(C)Oc1ccc2c(=O)c3cc(C(=O)O)ccc3oc2c1`, the AC50 entry was “inactive”.
Still for that read-out and setting: in the case of `O=C(Nc1cccc(F)c1)N1CCC2(CC1)CCN(C(=O)c1cnccn1)CC2` it was “inactive”; in that of `CC(C)C(=O)Nc1ccc(Sc2ccc(F)cc2)cc1`, 7.94 µM (active).
Still for that read-out and setting: the result for `CN(C)c1ccc(N=Cc2nc(-c3ccccc3)oc2O)cc1` reads 1.78 µM (active); that for `COc1ccc(NC(=O)c2ccc3c(=O)n(Cc4ccco4)c(=S)[nH]c3c2)c(OC)c1`, 4.47 µM (active).
On the same count and under the same terms, the result for `O=C(Nn1cc(C(=O)N2CCN(c3ccccc3F)CC2)c2ccccc2c1=O)c1cnccn1` reads “inactive”; that for `O=C(c1cnccn1)N1CCC2(CC1)CN(c1ccccc1)C2`, “inactive”.
Consider `N#CCCn1c(=O)c(-c2ccccc2)nc2cnc(Oc3cccc(Cl)c3)nc21`, for which the AC50 result is “inactive”.
In the case of `CC(C)CO/N=C1/[C@H]2O[C@@H]2[C@@H](O)[C@H]2[C@H]1CCn1c(=O)n(-c3ccccc3)c(=O)n12`, the activity, negative = inhibition is 15.7% [at 11.4 µM] (inactive).
For the compound `CC(=O)N=c1sc(S(N)(=O)=O)nn1C`, the AC50 entry is “inactive”.
As for `C[C@H](NCCC(c1ccccc1)c1ccccc1)c1ccccc1`, the AC50 is 5.01 µM (active).
On to `COCCN1C(=O)C(=O)/C(=C(/O)c2cccc(OC)c2)C1c1ccc(C)o1` (configuration not stated), for which the AC50 result is “inactive”.
The same measure, in the same setting: the result for `C#CCSc1nnc(-c2sc(-c3ccccc3)nc2C)n1C` reads 2.51 µM (active).
On the same count and under the same terms, the result for `CCCCCCCCCCCCCCSCC(=O)O` reads “inactive”; that for `COCCNC(=O)CCCCCn1c(=S)[nH]c2ccccc2c1=O`, 22.4 µM (active).
Same read-out and setting: in the case of `c1coc(CN2CCN(C(c3cccs3)c3nnnn3C3CCCC3)CC2)c1` (configuration not stated) it was 10 µM (active); in that of `C1CCc2nnnn2CC1`, “inactive”.
Turning to `COc1ccc(-c2nc3cnc(Oc4cccc(Cl)c4)nc3n(C[C@H]3CCCO3)c2=O)cc1`, the AC50 result is “inactive”.
Still for that read-out and setting: the result for `COc1ccc(CNc2ncnc3ccc(-c4ccccc4OC)cc23)c(OC)c1` reads 7.94 µM (active).
With `COc1cc(OC)cc(C(=O)Nn2cc(C(=O)N3CCN(C)CC3)c3ccccc3c2=O)c1`, the AC50 result is “inactive”.
The same measure, in the same setting: the result for `CCC(=O)Nc1cccc(C(=O)/C=C/c2ccccc2)c1` reads 5.62 µM (active); that for `Cc1cc(Cl)nc2ccc(Cc3ccc4nc(Cl)cc(C)c4c3)cc12`, 0.501 µM (active); that for `CN(C)c1ccc(-c2cc(N(C)Cc3ccco3)ncn2)cc1`, 10 µM (active).
Still for that read-out and setting: the result for `Cc1cccc(Cc2c(C)nc3nc(SCC(=O)NCc4ccco4)nn3c2C)c1` reads 5.01 µM (active).
Consider `CC(=O)NN1C(=O)c2ccc(Oc3cccc([N+](=O)[O-])c3)cc2C1=O`, for which the AC50 is 11.2 µM (active).
The same measure, in the same setting: in the case of `CN1CCN(c2ncc3ncc(=O)n(C[C@H]4CCCO4)c3n2)CC1` it was “inactive”.
Regarding `Cn1c(=S)c2[nH]c(SCCN3C(=O)c4ccccc4C3=O)nc2n(C)c1=O`, the activity, negative = inhibition was 17.2% [at 11.4 µM] (inactive).
Take `C/C(CCN1CCCCc2nc(C)c(C)cc21)=N\O[C@@H](C)CN1CCCc2nc(C)c(C)cc21`: the activity, negative = inhibition is 25.7% [at 11.4 µM] (inactive).
As to `COc1ccc2c(c1OC)C(=O)OC2[C@H]1c2c(cc3c(c2OC)OCO3)CCN1C` (some centres not stated), the AC50 was 2.51 µM (active).
Same read-out and setting: in the case of `N.N.O=C(O)C1(C(=O)O)CCC1.[Pt]` it was 3.98 µM (active).
In the case of `COc1cc(C(=O)NC(=S)Nc2ccc(Cl)c(C(=O)O)c2)cc(OC)c1OC`, the AC50 entry is “inactive”.
With `Clc1ccc(-c2nnc(CCc3ccccc3)o2)c(Cl)c1`, the AC50 is 1.41 µM (active).
Same read-out and setting: the result for `COCCn1c(=O)c(-c2cn(C)c3ccccc23)nc2cnc(N3CCNCC3)nc21` reads “inactive”; that for `CC(=O)N1CCC2(CCCN(c3cccc(-c4ccccc4)c3)C2)CC1`, 15.8 µM (active).
`O=c1nc2ccccc2c2n1CC(CN1CCN(c3cccc(Cl)c3)CC1)N2` (configuration not stated): the AC50 result was “inactive”.
As for `C=C1CC[C@H](O)C/C1=C/C=C1\CCC[C@]2(C)[C@H]1CC[C@H]2[C@@H](C)/C=C\[C@@H](C)C(C)C`, the AC50 entry is “inactive”.
As to `COC(=O)c1cc(C#N)c(Oc2ccc(OC)cc2)nc1C`, the AC50 was 17.8 µM (active).
Regarding `COCCn1c(=O)c(-c2ccc(F)c(F)c2)nc2cncnc21`, the AC50 entry was “inactive”.
Still for that read-out and setting: in the case of `Oc1cccc2ccc(SSc3ccc4cccc(O)c4n3)nc12` it was 3.16 µM (active); in that of `Nc1nc2ncc(CNc3ccc(C(=O)N[C@@H](CCC(=O)O)C(=O)O)cc3)nc2c(=O)[nH]1`, “inactive”.
The same measure, in the same setting: the result for `Cc1noc(NS(=O)(=O)c2ccc(N/C=C/C(=O)c3ccc4c(c3)OCO4)cc2)c1C` reads “inactive”; that for `Cc1ccc2nc(-c3ccccc3)cc(C(=O)NCCCn3ccnc3)c2c1`, 2 µM (active).
As for `O=C1C[C@H](c2ccccc2)[C@@H](c2ccc(Br)cc2)O1`, the AC50 was 0.398 µM (active).
On the same count and under the same terms, the result for `CS(=O)(=O)N1N=C(c2ccc(Br)cc2)CC1c1ccc2c(c1)OCO2` (configuration not stated) reads 0.178 µM (active).
Turning to `CCCCCCCCCCCCCC(=O)O[C@H](CC(=O)O)C[N+](C)(C)C`, the AC50 result is “inactive”.

The values above are taken from PubChem BioAssay AID1851 (National Center for Advancing Translational Sciences (NCATS), 2009).
